Compound activity deposited in PubChem BioAssay by National Center for Advancing Translational Sciences (NCATS).
Shown are actives, neighbours in structure and some others; about 4% of the full set was active somewhere.
TRHR PAM – TRH receptor (human) allosteric enhancement; P34981; TRHR cells, fluo-8 calcium fluorescence, EC20 TRH enhancement; enhancement, % at 2 µM; hit rate 0.66% among 360,000; AID 493056; in the data active = enhancement above about 30%
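Enhancer read-out: after compound pinning and an initial kinetic agonist-mode read, an EC20 of TRH (10 nM final) was injected and fluo-8 calcium signal (Ex 480/Em 530) followed at 1 s/cycle for 100 cycles in TRHR-expressing cells.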
D1 potentiator – enhances dopamine response at the human D1 receptor | hit rate 0.036% among 360,000 | potentiation, % at 10 µM | HEK293 TREx D1 cells, calcium flux, dopamine EC20 potentiation | P21728; in the data active = potentiation above about 30%
Target sequence (P21728 whole entry, looked up): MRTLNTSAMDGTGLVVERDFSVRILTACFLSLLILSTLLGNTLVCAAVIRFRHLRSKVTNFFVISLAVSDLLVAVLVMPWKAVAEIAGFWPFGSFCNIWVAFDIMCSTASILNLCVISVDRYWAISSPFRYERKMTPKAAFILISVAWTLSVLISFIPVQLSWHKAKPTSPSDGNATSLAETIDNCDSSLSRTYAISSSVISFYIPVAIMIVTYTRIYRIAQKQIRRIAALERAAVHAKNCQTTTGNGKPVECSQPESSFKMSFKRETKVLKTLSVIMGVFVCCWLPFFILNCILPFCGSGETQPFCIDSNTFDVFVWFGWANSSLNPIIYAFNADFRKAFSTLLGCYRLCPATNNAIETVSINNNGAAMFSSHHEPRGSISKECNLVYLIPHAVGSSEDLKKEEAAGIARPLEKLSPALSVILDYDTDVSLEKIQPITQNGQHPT
D1 ag – human D1 receptor agonism. hit rate 1% among 360,000. HEK293 T-REx D1 cells, calcium flux, agonist mode. activation, % at 2 µM. P21728
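Inducible HEK293 T-REx D1 cells, force-coupled to calcium signalling, were plated at 4000 cells/well with tetracycline and held overnight at 30 C. After no-wash calcium dye loading, compound-evoked calcium rise over 180 s flagged agonists.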
D1 antagonist – antagonists of human D1 dopamine receptor; hit rate 3.2% among 360,000; AID 504652; P21728; HEK293 TREx D1 cells, calcium flux, dopamine EC80; stronger effect = lower value; activity change, negative = inhibition, % at 10 µM; in the data active = activity change below about -30%
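Allosteric or orthosteric antagonism assessed as attenuation of the calcium response to EC80 dopamine, added 180 s after compound, in induced HEK293 Trex D1 cells loaded with no-wash calcium dye.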
TRHR ag – agonists of human TRH receptor. P34981. TRHR cells, calcium flux fluo-8, FDSS agonist mode. activation, % at 2 µM. hit rate 0.18% among 360,000. AID 493084
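Agonist-mode FDSS calcium read (Ex 480/Em 530, 1 s cycles) in 1536-well TRHR cells with fluo-8 dye, after 10-cycle baseline and 23 nL compound addition; TRH at EC20 (10 nM final) added afterwards for the enhancer phase.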
GRP78 ERSR act – ER stress response induction in glioma; U87-MG GRP78 promoter luciferase reporter, 16 h; Potency, µM, hits mostly activators; hit rate 0.02% among 420,000; AID 602332; active = well fitted activation curve with a large enough effect; inconclusive = small, poorly fitted or top-dose-only effect; inactive = no such curve, though single readings can be large or run the other way; also: series mostly up to about 76 µM; nearly all actives have a fitted effect of over 35% in size
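Stably transfected U87-MG human glioma cells carrying a GRP78-based luminescent sensor were seeded at 1000 cells/well, pin-dosed with compounds and incubated 16 h. Luciferase reagent was then added, and end-point luminescence was read after 10 min at room temperature.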
Of the large screens only hits and unclear results are named; the others gave an inactive call. Rule as the data show it, unless noted: active = activation above about 30%; inactive = the rest.

CCn1cc(C(=O)NCCCOC)c(=O)c2cc(S(=O)(=O)N3CCC(C)CC3)ccc21	none
Cc1cc(Cl)cc(Cl)c1OCCN1CCCC1	D1 antagonist -31
CC(=O)Nc1nonc1-c1nc2ccccc2n1Cc1ccccc1Br	D1 antagonist -69.7 (no result: GRP78 ERSR act)
COc1ccc(-c2ccc(C(=O)Nc3ccc4c(c3)OCO4)c3occc23)c(C)c1	none (no result: TRHR PAM, D1 potentiator, D1 ag, D1 antagonist, TRHR ag)
COc1ccc(-n2cc(CN3CCC(OC)CC3)c(-c3cccc(F)c3)n2)cc1	none
Cc1ccc(N2CCN(C(=O)c3cnn(-c4ccc(C)c(C)c4)c3C3CCNCC3)CC2)c(C)c1	D1 ag 82.5
Cc1ccc(CNS(=O)(=O)NCc2ccccc2)cc1	TRHR PAM 37.8
O=C(CSc1nnc(N2CCCC2)n1-c1ccccc1Cl)N1CCN(c2ccccn2)CC1	D1 antagonist -52
O=C(c1ccccc1)c1ccc(N2CCNCC2)cc1	D1 antagonist -74 (no result: GRP78 ERSR act)
CN1C=CC=C/C1=C1\SC(=S)N(N)C1=O	none
Cc1ccc(C(=O)N[C@@H](C)CN2C3=NC[C@H](C)N3C[C@H]2Cc2ccc(O)cc2)cc1Br	D1 antagonist -65 (no result: GRP78 ERSR act)
Nc1[nH]c(=S)[nH]c(=O)c1N	none (no result: TRHR PAM, D1 potentiator, D1 ag, D1 antagonist, TRHR ag)
COC(=O)/C=C/c1cnc[nH]1	D1 antagonist -31
COc1cccc(C(C(=O)NC2CCCC2)N(C(=O)c2ccco2)c2ccccc2F)c1OC (configuration not stated)	none
c1coc(CNc2ncnc3[nH]ncc23)c1	D1 antagonist -41
C=CCn1ccc(=NC=C(C#N)C#N)c2ccccc21	D1 ag 31.3
COC(=O)Cc1cc(=O)n2[nH]c(C(F)(F)F)nc2n1	none
O=C1N/C(=N\N=C\c2cccs2)SC1Cc1ccc(Cl)c(Cl)c1 (configuration not stated)	D1 antagonist -43
N#Cc1c2ccc([N+](=O)[O-])cc2[n+]([O-])n1-c1ccccc1	D1 antagonist -61 (no result: GRP78 ERSR act)
Cc1ccccc1-n1c(=O)c2ccccc2n(CC(=O)NCc2ccco2)c1=O	none
C=C(Br)COC(c1ccco1)[C@H](Cc1ccccc1)NC(=O)OC(C)(C)C (some centres not stated)	none (no result: TRHR PAM, D1 potentiator, D1 ag, D1 antagonist, TRHR ag)
COc1ccc(CNC(=O)CCCn2c(=O)c3cccn3c3ccc(F)cc32)cc1OC	none
O=C(CCCN1C(=O)C(c2ccccc2)Oc2cccnc21)Nc1cccc(F)c1 (configuration not stated)	D1 antagonist -44.1
CCOC(=O)C(=O)Nc1ccc(Oc2ccccc2)cc1	D1 antagonist -33
Cc1ccnc2ccc3ccccc3c12	none (no result: TRHR PAM, D1 potentiator, D1 ag, D1 antagonist, TRHR ag)
Fc1cccc(NCc2cccn2-c2nnc(N3CCOCC3)s2)c1	none
Cc1cc(C(=O)OCC(=O)NCc2ccccc2)c2ccccc2n1	none (no result: TRHR PAM, D1 potentiator, D1 ag, D1 antagonist, TRHR ag)
